The target of one assay is Focal adhesion kinase 1 (Homo sapiens) (UniProt Q05397). The assay can be described thus: PTK2 protein binding on printed compound slides – biochemical, small-molecule microarray, 635/667 nm fluorescence, BSA, DTT, primary screen (AID 1130).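 Note: composite of spot emission at 667 nm and signal to noise over triplicate slides.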 Conditions: 635 nm fluorescence, higher = more signal.
Chain of Focal adhesion kinase 1 (Homo sapiens) (Q05397 whole entry, looked up): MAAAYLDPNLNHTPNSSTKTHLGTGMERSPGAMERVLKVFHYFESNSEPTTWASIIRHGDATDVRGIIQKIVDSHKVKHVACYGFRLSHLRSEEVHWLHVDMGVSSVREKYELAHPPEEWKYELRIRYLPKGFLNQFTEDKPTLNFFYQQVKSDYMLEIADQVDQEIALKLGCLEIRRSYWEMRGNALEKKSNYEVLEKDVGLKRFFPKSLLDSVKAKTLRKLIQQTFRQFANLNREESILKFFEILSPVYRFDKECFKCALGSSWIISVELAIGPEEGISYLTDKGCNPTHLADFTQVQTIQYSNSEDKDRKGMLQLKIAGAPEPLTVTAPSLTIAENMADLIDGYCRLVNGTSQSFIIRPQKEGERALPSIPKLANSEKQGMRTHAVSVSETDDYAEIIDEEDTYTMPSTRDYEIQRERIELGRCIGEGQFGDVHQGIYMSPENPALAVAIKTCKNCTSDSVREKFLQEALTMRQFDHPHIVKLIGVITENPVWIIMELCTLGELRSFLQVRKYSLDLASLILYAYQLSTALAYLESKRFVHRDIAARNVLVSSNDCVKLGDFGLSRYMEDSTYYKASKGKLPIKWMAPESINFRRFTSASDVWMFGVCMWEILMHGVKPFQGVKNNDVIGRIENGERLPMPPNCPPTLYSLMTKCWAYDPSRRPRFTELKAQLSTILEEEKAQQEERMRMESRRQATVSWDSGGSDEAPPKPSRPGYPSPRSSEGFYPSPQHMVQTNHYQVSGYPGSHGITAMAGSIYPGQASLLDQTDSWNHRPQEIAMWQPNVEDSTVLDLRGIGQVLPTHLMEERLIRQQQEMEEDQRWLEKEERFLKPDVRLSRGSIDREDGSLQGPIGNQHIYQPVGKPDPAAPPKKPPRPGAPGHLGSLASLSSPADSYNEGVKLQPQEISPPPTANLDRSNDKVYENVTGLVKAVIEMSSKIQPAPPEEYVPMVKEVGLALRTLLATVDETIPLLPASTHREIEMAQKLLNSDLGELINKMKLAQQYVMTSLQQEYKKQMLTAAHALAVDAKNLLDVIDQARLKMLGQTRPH
`CCOC(=O)C[C@H]1[C@H](OC(=O)Cc2ccc3c(c2)OCO3)[C@@H](NC(=O)c2ccc3ccccc3c2)c2cc(OCCCO)ccc2N1C(=O)c1ccccc1` yielded a composite z-score of 0.675.
The same measure, in the same setting: as for `[N-]=[N+]=Nc1ccccc1C[C@]1(C(N)=O)N=C(c2ccc(OCCCO)cc2)O[C@H]1c1ccccc1`, the figure is -0.155; as for `COC(=O)C=C(CC(O)c1cccc(Cl)c1)OC` (configuration not stated), 0.0918.
Regarding `Cc1ccc(C(C)CC(O)C2C=CC3C(=O)N(c4ccccc4)C(=O)C3N2Nc2ccc([N+](=O)[O-])cc2)o1` (configuration not stated), the composite z-score worked out at 0.772.
The same measure, in the same setting: the result for `[N-]=[N+]=Nc1ccccc1C[C@]1(C(=O)NCC(O)CO)N=C(c2ccc(OCCCO)cc2)O[C@H]1c1ccccc1N=[N+]=[N-]` (some centres not stated) reads 0.0567.

In another assay the test system is Fibrinogen (Alexa647-labelled). Kind of assay: Alexa647-fibrinogen binding to printed small molecules – biochemical, small-molecule microarray, 635/667 nm fluorescence, artefact control for SMM control-protein annotation, profiling panel (AID 1131).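 Note: z-score merges 667 nm fluorescence with per-spot signal-to-noise over triplicate slides.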 The note with it: fibrinogen-A647 binding fluorescence, higher = more signal.
As for `COCCCNC(=O)[C@@]1(Cc2ccccc2N=[N+]=[N-])N=C(c2ccc(OCCCO)cc2)O[C@H]1c1ccccc1N=[N+]=[N-]`, the composite z-score is 0.849.
In turn, `Cc1ccc(S[C@]2(C(=O)NC(C)C)CC(=O)N(Cc3ccccc3Cl)[C@@H]2c2ccc(CO)cc2I)cc1` had a composite z-score of 0.628.
For the compound `CC(C)c1ccc(NN2C(C(O)c3cc(C(F)(F)F)cc(C(F)(F)F)c3)C=CC3C(=O)N(c4ccccc4)C(=O)C32)cc1` (configuration not stated), the composite z-score came to 0.975.
`CCOC(=O)[C@H]1C/C=C/C[C@H](C(=O)OCC)C(=O)O[C@H]2[C@@H](OC)O[C@H](CO)[C@@H](OC(=O)Nc3cccc(F)c3)[C@@H]2OC1=O` had a composite z-score of 0.966.
For `C=CCC(OC(C)=O)[C@@H]1[C@@H](N(Cc2ccc(-c3cccc(C(F)(F)F)c3)o2)C(=O)c2ccc(-c3ccccc3)cc2)c2cc(OCCCO)ccc2N1C(=O)c1ccc(-c2ccccc2)cc1` (some centres not stated), the composite z-score is -0.557.
Same read-out and setting: the result for `O=C1O[C@H](c2ccccc2)[C@H](c2ccccc2)N2[C@H]1[C@@H](C(=O)NC[C@H](O)c1ccccc1)[C@]1(C(=O)Nc3ccccc31)[C@H]2c1ccc(OCCO)cc1` reads 0.743.
Same read-out and setting: as for `C=CCOC(=O)[C@H]1[C@@H]2C(=O)O[C@@H](c3ccccc3)[C@@H](c3ccccc3)N2[C@@H](c2ccc(OCCOC(=O)[C@H]3C[C@H]4C(=O)N5CCC[C@H]5C(=O)N4[C@H]3c3ccc(O)cc3)cc2)[C@]12C(=O)Nc1ccc(I)cc12`, the figure is 0.396; as for `O=C1NC(=O)C2C1C=CC(C(O)Cc1ccccc1)N2Nc1ccc(Cl)cc1Cl` (configuration not stated), 0.773.
Same read-out and setting: as for `CN(C)C(=O)[C@]1(Cc2ccccc2N=[N+]=[N-])N=C(c2ccc(OCCCO)cc2)O[C@@H]1c1ccccc1`, the figure is 0.882; as for `COCCOC(=O)N1C(=O)[C@@]2(c3cc(C#CC4=CCCCC4)ccc31)[C@H](C(=O)Nc1nc3ccccc3s1)[C@H]1C(=O)O[C@H](c3ccccc3)[C@H](c3ccccc3)N1[C@@H]2c1ccc(OCCO)cc1`, 0.192.
Take `C=CC[C@@]1(C(N)=O)N=C(c2ccc(OCCCO)cc2)O[C@@H]1c1ccccc1CN=[N+]=[N-]`: the composite z-score was determined as 0.968.
The compound `C#CCN(CC1=CCCCC1)[C@H](c1ccccc1Br)[C@@H](O)Cc1ccccc1` returned a composite z-score of -0.671.
On to `COc1ccc(C(=O)Nc2ccc(CN3C(=O)[C@@]4(O[C@@H](CCO)[C@H]([Si](C)(C)c5ccc(OC)cc5)[C@H]4C)c4ccccc43)cc2)cc1`, for which the composite z-score was 0.673.
`COC(=O)[C@@]1(Cc2ccc(F)cc2)[C@H]2c3cc(C(=O)N(C)C)n(CC4CC4)c3C[C@H]2CN1C(=O)c1ccccc1` registered a composite z-score of 0.94.
Regarding `O=C(NCc1ccc(F)cc1)[C@H]1C[C@H]2C(=O)N[C@@H](Cc3ccccc3)C(=O)N2[C@H]1c1ccc(O)cc1`, the composite z-score was -0.102.
The same measure, in the same setting: as for `COc1ccc(C(=O)Nc2ccc(CN3C(=O)[C@@]4(O[C@@H](CC(=O)N5CCC[C@H]5CO)[C@H]([Si](C)(C)c5ccc(OC)cc5)[C@H]4C)c4ccccc43)cc2)cc1`, the figure is 0.655; as for `CN(C)CCCNC(=O)[C@@]1(c2ccc([N+](=O)[O-])cc2)CC(=O)N(C2CCCCC2)[C@@H]1c1ccc(CO)cc1`, 0.874.
Still for that read-out and setting: the result for `C=CCN1C(=O)[C@@]2(O[C@@H](CCO)[C@H]([Si](C)(C)c3ccc(OC)cc3)[C@H]2C)c2cc(NC(=O)c3ccc(OC)cc3)ccc21` reads 0.259; that for `C=C(CCCC)/C(=C/C[C@@H](OC(C)=O)c1ccccc1OCCO)c1cnc2ccccc2c1`, 0.143.
Compound `COC(=O)[C@@]1(Cc2ccc(OC)cc2)[C@H]2c3cc(C(=O)N(C)C)n(Cc4cccc5ccccc45)c3C[C@H]2CN1C(=O)c1ccccc1` yielded a composite z-score of 1.02.
The same measure, in the same setting: as for `CC(=O)NCCCC[C@@H]1NC(=O)[C@@H]2C[C@H](C(=O)NCCCCCCNC(=O)CS)[C@H](c3cccc(OCCO)c3)N2C1=O`, the figure is -0.917; as for `COCCOC(=O)N1C(=O)[C@@]2(c3cc(C#CCNC(N)=O)ccc31)[C@H](C(=O)NC[C@H](O)c1ccccc1)[C@H]1C(=O)O[C@H](c3ccccc3)[C@H](c3ccccc3)N1[C@@H]2c1ccccc1OCCO`, 0.762.

Source of the values: PubChem BioAssay.
